Values joined by “and” are separate entries in the source; they are usually repeats but may differ in a detail not shown here. Equal entries are not always repeated. Records with an inconclusive call do not appear. A call without a number means that no potency is given here. The source holds several records for some structures; these can differ, active in one and inactive in another. Active and inactive are the calls of the source. The call rests on the fitted dose curve; in most records, active means well fitted curve in the direction sought with a large enough effect in the repeat runs; inconclusive means weak or mixed curves; inactive means no such curve, though single readings can be large; an effect the other way counts as inactive or inconclusive.
Key:
[1] = biological target: Cytochrome P450 2C19 (Homo sapiens) (UniProt P33261); assay: Cytochrome P450 Family 2 Subfamily C Member 19 (CYP2C19) small molecule antagonists: luciferase reporter qHTS assay (AID 1671197); further: nearly all actives have a fitted effect of over 65% in size; further: potency means the concentration at half of the fitted maximal effect; on activity change, negative = inhibition: series mostly up to about 120 µM
Summary of the method: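 Relative luminescence units recorded 20 min after the detection reagent stopped a 1 h, 37C CYP2C19 reaction on proluciferin substrate, which was started by NADPH regeneration following 10 min room-temperature compound preincubation; ketoconazole positive control.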

[2] = biological target: Voltage-gated inwardly rectifying potassium channel KCNH2 (Homo sapiens) (UniProt Q12809); assay: Human Ether-a-go-go-Related Gene (hERG) channel small molecule antagonists: fluorescence cell-based qHTS assay (AID 1671200);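 further: hERG-expressing U2OS cells given a thallium stimulus after FluxOR II dye loading; series mostly up to about 77 µM; nearly all actives have a fitted effect of over 50% in size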
Summary of the method: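 U2OS cells expressing the channel were plated at 1000 cells/well, incubated overnight at 37 C, then loaded with FluxOR II thallium-sensitive dye for 1 h at room temperature in the dark, with a further 10 min at room temperature before stimulation.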

[3] = biological target: Cytochrome P450 3A4 (Homo sapiens) (UniProt P08684); assay: Cytochrome P450 Family 3 Subfamily A Member 4 (CYP3A4) small molecule antagonists: luciferase reporter qHTS assay (AID 1671201); further: nearly all actives have a fitted effect of over 50% in size; further: potency means the concentration at half of the fitted maximal effect; on activity change, negative = inhibition: series mostly up to about 120 µM
Summary of the method: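 P450-Glo CYP3A4 system with proluciferin substrate; compounds preincubated 10 min RT with enzyme-substrate mix, then NADPH regeneration added for 1 h RT. Detection reagent 20 min, luminescence read as relative luminescence units.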

[4] = biological target: Cytochrome P450 1A2 (Homo sapiens) (UniProt P05177); assay: Cytochrome P450 Family 1 Subfamily A Member 2 (CYP1A2) small molecule antagonists: luciferase reporter qHTS assay (AID 1671199); further: nearly all actives have a fitted effect of over 50% in size; further: potency means the concentration at half of the fitted maximal effect; on activity change, negative = inhibition: series mostly up to about 120 µM
Summary of the method: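 Luminescence from luciferin formed by CYP1A2 from a proluciferin substrate, read 20 min after detection reagent. Compound was pre-incubated 10 min with enzyme-substrate, and reaction started with NADPH regeneration solution for 1 h at room temperature; furafylline control.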

Sequence of Cytochrome P450 2C19 (Homo sapiens) (P33261 whole entry, looked up): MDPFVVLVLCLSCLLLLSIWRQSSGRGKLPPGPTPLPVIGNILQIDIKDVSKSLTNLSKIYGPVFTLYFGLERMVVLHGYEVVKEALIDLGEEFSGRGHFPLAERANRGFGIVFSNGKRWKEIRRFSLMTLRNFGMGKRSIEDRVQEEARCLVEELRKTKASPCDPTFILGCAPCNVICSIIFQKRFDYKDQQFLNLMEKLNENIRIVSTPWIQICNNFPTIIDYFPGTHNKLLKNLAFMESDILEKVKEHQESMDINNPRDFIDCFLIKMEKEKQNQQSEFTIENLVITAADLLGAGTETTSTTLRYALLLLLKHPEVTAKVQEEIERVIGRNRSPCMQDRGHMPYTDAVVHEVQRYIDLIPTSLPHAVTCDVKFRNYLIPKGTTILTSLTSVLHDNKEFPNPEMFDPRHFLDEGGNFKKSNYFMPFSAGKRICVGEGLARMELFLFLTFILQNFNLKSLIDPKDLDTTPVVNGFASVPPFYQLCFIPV
Sequence of Cytochrome P450 1A2 (Homo sapiens) (P05177 whole entry, looked up): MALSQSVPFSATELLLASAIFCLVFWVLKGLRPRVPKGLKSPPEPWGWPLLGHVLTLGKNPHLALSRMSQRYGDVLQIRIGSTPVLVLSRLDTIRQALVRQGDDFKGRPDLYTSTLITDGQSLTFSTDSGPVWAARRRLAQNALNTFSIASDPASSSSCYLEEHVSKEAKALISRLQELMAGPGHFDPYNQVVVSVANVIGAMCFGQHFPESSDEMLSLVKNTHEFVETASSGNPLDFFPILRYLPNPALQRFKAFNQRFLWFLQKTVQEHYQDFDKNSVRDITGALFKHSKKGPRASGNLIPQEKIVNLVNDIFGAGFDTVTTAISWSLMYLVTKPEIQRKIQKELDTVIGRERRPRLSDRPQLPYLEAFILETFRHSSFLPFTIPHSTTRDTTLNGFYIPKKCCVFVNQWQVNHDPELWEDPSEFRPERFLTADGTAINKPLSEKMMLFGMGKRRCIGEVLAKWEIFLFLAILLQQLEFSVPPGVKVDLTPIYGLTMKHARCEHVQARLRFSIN
Sequence of Voltage-gated inwardly rectifying potassium channel KCNH2 (Homo sapiens) (Q12809 whole entry, looked up): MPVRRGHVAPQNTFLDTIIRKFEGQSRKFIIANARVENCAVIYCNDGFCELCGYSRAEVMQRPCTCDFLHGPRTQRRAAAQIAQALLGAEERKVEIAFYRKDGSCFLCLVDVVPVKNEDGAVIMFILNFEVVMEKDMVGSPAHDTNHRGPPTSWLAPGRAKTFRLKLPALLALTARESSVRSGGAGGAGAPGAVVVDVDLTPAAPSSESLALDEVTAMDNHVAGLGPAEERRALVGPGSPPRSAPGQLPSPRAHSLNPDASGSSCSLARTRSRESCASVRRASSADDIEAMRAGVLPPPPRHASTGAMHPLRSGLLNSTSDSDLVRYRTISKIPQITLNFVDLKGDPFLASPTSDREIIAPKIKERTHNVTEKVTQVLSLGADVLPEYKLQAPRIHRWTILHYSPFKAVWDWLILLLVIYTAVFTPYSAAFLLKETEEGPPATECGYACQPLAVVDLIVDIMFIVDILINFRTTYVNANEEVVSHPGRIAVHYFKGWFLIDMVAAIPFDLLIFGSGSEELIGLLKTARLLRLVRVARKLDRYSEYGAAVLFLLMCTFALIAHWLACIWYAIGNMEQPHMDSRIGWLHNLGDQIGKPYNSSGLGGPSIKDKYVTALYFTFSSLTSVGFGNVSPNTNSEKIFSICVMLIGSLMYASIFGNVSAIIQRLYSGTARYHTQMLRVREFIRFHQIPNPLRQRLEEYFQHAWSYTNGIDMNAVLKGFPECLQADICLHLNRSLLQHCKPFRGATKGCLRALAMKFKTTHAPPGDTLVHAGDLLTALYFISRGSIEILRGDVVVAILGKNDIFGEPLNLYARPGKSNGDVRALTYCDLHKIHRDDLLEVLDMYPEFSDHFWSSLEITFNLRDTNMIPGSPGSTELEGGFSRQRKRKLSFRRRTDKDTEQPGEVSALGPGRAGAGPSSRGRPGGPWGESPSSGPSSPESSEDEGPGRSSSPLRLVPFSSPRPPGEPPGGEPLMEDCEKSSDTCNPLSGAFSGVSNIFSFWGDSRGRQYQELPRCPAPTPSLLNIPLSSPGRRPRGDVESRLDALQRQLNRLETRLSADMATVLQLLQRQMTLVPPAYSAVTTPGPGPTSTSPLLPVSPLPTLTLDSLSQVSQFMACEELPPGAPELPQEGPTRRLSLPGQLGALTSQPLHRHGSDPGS
Sequence of Cytochrome P450 3A4 (Homo sapiens) (P08684 whole entry, looked up): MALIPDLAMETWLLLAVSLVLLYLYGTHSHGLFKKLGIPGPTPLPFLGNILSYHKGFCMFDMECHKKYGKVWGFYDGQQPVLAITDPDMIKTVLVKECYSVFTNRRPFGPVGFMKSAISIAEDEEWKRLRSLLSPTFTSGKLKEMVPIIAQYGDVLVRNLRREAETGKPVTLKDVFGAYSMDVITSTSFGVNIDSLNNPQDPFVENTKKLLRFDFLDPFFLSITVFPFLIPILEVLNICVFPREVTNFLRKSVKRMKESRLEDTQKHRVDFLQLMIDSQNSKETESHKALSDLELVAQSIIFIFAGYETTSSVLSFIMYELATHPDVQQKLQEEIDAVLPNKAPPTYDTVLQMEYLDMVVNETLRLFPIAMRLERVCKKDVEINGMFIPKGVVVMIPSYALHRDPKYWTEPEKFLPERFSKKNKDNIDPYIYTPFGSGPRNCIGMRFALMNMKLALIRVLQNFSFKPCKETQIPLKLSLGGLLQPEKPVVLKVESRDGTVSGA

Row | SMILES | Potency [1] | Potency [2] | Potency [3] | Potency [4] | activity change, negative = inhibition [1] | activity change, negative = inhibition [4]
1 | c1ccc2c(c1)Oc1ccccc1O2 | inactive | inactive | inactive |  |  | 
2 | CN(C)[C@@H]1C(=O)C(C(N)=O)=C(O)[C@@]2(O)C(=O)C3=C(O)c4c(O)cccc4[C@@](C)(O)[C@H]3C[C@@H]12 | inactive | inactive | inactive |  |  | 
3 | c1ccc2c(c1)oc1ccccc12 | 40.5 µM (active) |  | inactive | inactive and 10 µM (active) |  | 
4 | CCCCN(CCCC)SN(C)C(=O)Oc1cccc2c1OC(C)(C)C2 | 36.2 µM (active) and 71 µM (active) | inactive | 14.4 µM (active) and 12.6 µM (active) | 36.2 µM (active) and 39.9 µM (active) |  | 
5 | CC1C=[C-]C=C1.[C-]#[O+].[C-]#[O+].[C-]#[O+].[Mn] | inactive | inactive | inactive |  |  | 
6 | CCC(C)(CC)c1cc(NC(=O)c2c(OC)cccc2OC)on1 | 40 µM (active) and 68.3 µM (active) | inactive | 799 nM (active) and 1.93 µM (active) |  |  | 
7 | c1cc2c3c(cccc3c1)CC2 | 45.9 µM (active) and inactive | inactive | inactive |  |  | 
8 | Cc1ccc(N)cc1N | 34.6 µM (active) and 31.7 µM (active) | inactive | 30.9 µM (active) | 30.9 µM (active) and 35.6 µM (active) |  | 
9 | Nc1ccc(Cc2ccc(N)cc2)cc1 | 35 µM (active) and inactive |  | 6.99 µM (active) and 3.99 µM (active) | 39.3 µM (active) and 35.6 µM (active) |  | 
10 | Cc1[nH]c(=O)n(C(C)(C)C)c(=O)c1Cl | 71.7 µM (active) and 31.7 µM (active) |  | inactive |  |  | 
11 | CCCCN(CC)C(=O)SCCC | 80.5 µM (active) and inactive | inactive | inactive | inactive |  | 
12 | O=NN1CCCC1 | 33.2 µM (active) and inactive |  | inactive | 33.2 µM (active) and inactive |  | 
13 | CC(C)(Cl)Cl | 40.6 µM (active) and 71 µM (active) | inactive | inactive | inactive and 44.8 µM (active) |  | 
14 | CN(N=O)c1ccccc1 | inactive | inactive | inactive | inactive |  | 
15 | COC(=O)c1ccccc1N | inactive |  | inactive | 34.4 µM (active) and 39.9 µM (active) |  | 
16 | O=S(=O)(c1ccc(Cl)cc1)c1cc(Cl)c(Cl)cc1Cl | 251 nM (active) and 252 nM (active) |  | inactive |  |  | 
17 | C=C(C)CCl |  |  | inactive |  | 3.29% [at 10.5 µM] (inactive) | -9.56% [at 10.5 µM] (inactive)
18 | COCCl | 33 µM (active) and 22.6 µM (active) |  | inactive | 20.1 µM (active) |  | 

— PubChem BioAssay (Tox21)
